For six compounds, growth results are on record in PubChem BioAssay (NCI).

This is part of a sample that, as a whole, favours compounds with a hit. Of some 83,000 tested, about 20% had one in any assay.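 Percent growth is the endpoint: 0 to 100 indicates growth inhibition (40 means 60% inhibition), 0 means no net growth, and negative values indicate cell death.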 Values without a mark were called inactive. The source made the active and inactive calls. The calls were made as follows: active = growth percent below 10; inactive = the rest.

Among the test systems are NCI-H23 lung; NCI-H226 lung; NCI-H322M lung; HOP-62 NSCLC; NCI-H460 lung; HOP-92 NSCLC; NCI-H522 lung; A549/ATCC NSCLC; 786-0 renal; COLO 205 colon; DU-145 prostate; K-562 leukemia; MALME-3M melanoma; MDA-MB-231 breast; RXF 393 renal; SF-268 CNS; SF-295 CNS; SF-539 CNS; UACC-257 melanoma; M14 melanoma.
Experiment in all cases: NCI-60 one-dose screen, 48 h (100 = growth as untreated, 0 = no growth, -100 = all killed)
What all share (details): 10 µM unless noted

Regarding `COc1ccc(Nc2ncc(I)c(NCCCNC(=O)C3CCC3)n2)cc1`, the growth in the assay with NCI-H23 lung is 8.39% (active); in the assay with NCI-H226 lung, 5.32% (active); in the assay with NCI-H322M lung it was 6.78% (active); with HOP-62 NSCLC, -21.3% (active); with NCI-H460 lung, 8.88% (active); in the assay on HOP-92 NSCLC, -7.19% (active). In addition, the growth in the assay with NCI-H522 lung is 52.2%; in the assay on A549/ATCC NSCLC, -37.6% (active); in the assay on 786-0 renal, 9.69% (active); in the assay on COLO 205 colon, -59.3% (active); in the assay with DU-145 prostate it was 16.3%; in the assay on K-562 leukemia it was 25.7%. For the same compound, the growth in the assay on MALME-3M melanoma was 41%; in the assay on MDA-MB-231 breast, -45.4% (active); with RXF 393 renal it was -84.1% (active); in the assay with SF-268 CNS, 14.7%; in the assay with SF-295 CNS, 20.8%; in the assay on SF-539 CNS, -34.5% (active). Further, the growth is 75.3% in the assay with UACC-257 melanoma and 43% with M14 melanoma.
Consider `Cc1ccc(-c2csc(NC(=O)CSc3nc(N)cc(N)n3)n2)cc1`, for which the growth in the assay on NCI-H23 lung is 42.7%; in the assay on NCI-H226 lung it was 96.3%; with NCI-H322M lung it was 87%; in the assay with HOP-62 NSCLC, 50.9%; in the assay on NCI-H460 lung it was 78.6%; in the assay on HOP-92 NSCLC, 89.3%. Further, the growth was 54.6% in the assay with NCI-H522 lung; 62.7% with A549/ATCC NSCLC; 72.2% in the assay with 786-0 renal; 50.8% with COLO 205 colon; 77.2% with DU-145 prostate; 20.1% with K-562 leukemia. Moreover, the growth is 57.9% with MALME-3M melanoma; 67.5% in the assay on MDA-MB-231 breast; 92.1% in the assay with RXF 393 renal; 73.6% with SF-268 CNS; 50.2% in the assay on SF-295 CNS; 76.9% in the assay on SF-539 CNS. Also, the growth with UACC-257 melanoma was 79.9%; in the assay with M14 melanoma, 67.8%.
Consider `Nc1c(Br)cc2c(c1Br)Cc1cc([N+](=O)[O-])ccc1-2`, for which the growth in the assay with NCI-H23 lung was 81.3%; in the assay on NCI-H226 lung, 69%; with NCI-H322M lung, 98.4%; in the assay with HOP-62 NSCLC, 90.3%; with NCI-H460 lung, 83.2%; with HOP-92 NSCLC, 84.8%. The growth in the assay with NCI-H522 lung was 97%; in the assay with A549/ATCC NSCLC, 86.8%; in the assay on 786-0 renal, 109%; with COLO 205 colon, 109%; in the assay with DU-145 prostate it was 124%; in the assay on K-562 leukemia it was 69.5%. The growth with MALME-3M melanoma is 67.3%; with MDA-MB-231 breast it was 90.6%; with RXF 393 renal, 115%; in the assay on SF-268 CNS, 103%; in the assay on SF-295 CNS it was 117%; in the assay on SF-539 CNS, 99.4%. The values for the growth with UACC-257 melanoma and with M14 melanoma were 93.5% and 111%, respectively.
As to `COc1ccc(C(=O)/C=C/c2ccccc2)cc1S(N)(=O)=O`, the growth in the assay with NCI-H23 lung was 79.6%; in the assay with NCI-H226 lung, 82.5%; with NCI-H322M lung, 71.4%; with HOP-62 NSCLC it was 86.9%; with NCI-H460 lung, 53.6%; in the assay on HOP-92 NSCLC, 95.7%. Moreover, the growth is 76% with NCI-H522 lung; 65.7% in the assay on A549/ATCC NSCLC; 64.6% in the assay with 786-0 renal; 98.2% with COLO 205 colon; 41.7% in the assay with DU-145 prostate; 7.9% (active) in the assay with K-562 leukemia. For the same compound, the growth was 93.6% with MALME-3M melanoma; 71.5% in the assay on MDA-MB-231 breast; 80.6% with RXF 393 renal; 63.3% in the assay on SF-268 CNS; 91.1% in the assay with SF-295 CNS; 60.2% in the assay on SF-539 CNS. For the same compound, the values for the growth in the assay on UACC-257 melanoma and in the assay with M14 melanoma were 90.9% and 82.8%, respectively.
As to `COc1cc(N2C(=O)[C@H](Cl)C2c2ccc(SC)cc2)cc(OC)c1OC` (stereo not given in full), the growth is 16.7% in the assay with NCI-H23 lung; 53.8% in the assay on NCI-H226 lung; 42.9% in the assay on NCI-H322M lung; 23.1% in the assay with HOP-62 NSCLC; 5.39% (active) in the assay on NCI-H460 lung; -0.311% (active) in the assay with HOP-92 NSCLC. In addition, the growth with NCI-H522 lung was -7.37% (active); in the assay on A549/ATCC NSCLC, 11.1%; in the assay with 786-0 renal, -0.223% (active); in the assay on COLO 205 colon, -45.6% (active); in the assay with DU-145 prostate, 7.66% (active); with K-562 leukemia it was 4.94% (active). In addition, the growth with MALME-3M melanoma is 78.4%; in the assay on MDA-MB-231 breast, 29.3%; in the assay on RXF 393 renal, -16.1% (active); with SF-268 CNS it was 28.9%; in the assay on SF-295 CNS, -7.12% (active); in the assay on SF-539 CNS, 8.03% (active). The growth was 27.3% with UACC-257 melanoma and -2.68% (active) with M14 melanoma.
With `COc1ccc(CNc2ccc3nc(NC(=O)CN4CCCCCC4)sc3c2)cc1`, the growth in the assay on NCI-H23 lung is 71.1%; in the assay on NCI-H226 lung, 80%; in the assay on NCI-H322M lung, 106%; in the assay with HOP-62 NSCLC, 113%; with NCI-H460 lung, 94.9%; with HOP-92 NSCLC, 77.6%. Besides, the growth with NCI-H522 lung was 70.3%; in the assay on A549/ATCC NSCLC, 80.5%; in the assay on 786-0 renal, 104%; with COLO 205 colon, 82.4%; with DU-145 prostate, 99.2%; with K-562 leukemia it was 44.6%. Also, the growth with MALME-3M melanoma was 96.3%; in the assay on MDA-MB-231 breast it was 77.7%; in the assay on RXF 393 renal, 97%; in the assay with SF-268 CNS, 108%; in the assay with SF-295 CNS, 83.8%; with SF-539 CNS, 102%. Besides, the figures for the growth with UACC-257 melanoma and in the assay with M14 melanoma were 86% and 85.9%, respectively.
